The source of these data is PubChem BioAssay (NCI).

Values joined by “and” are separate entries in the source; they are usually repeats but may differ in a detail not shown here. Equal values may be shown once. About 83,000 compounds went through this panel and 20% of them were active in at least one assay; those are over-represented in the sample as a whole.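 For each line, cells grew in 96-well plates with the test compound present at a single concentration for 48 hours.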 Active and inactive are the calls of the source. How the source made its calls: active means growth percent below 10; inactive means the rest.

Among the test systems are SR leukemia; OVCAR-8 ovarian; OVCAR-5 ovarian; OVCAR-4 ovarian; IGROV1 ovarian; OVCAR-3 ovarian; HS 578T breast; NCI/ADR-RES ovarian; T-47D breast; BT-549 breast; MDA-MB-435 melanoma; SW-620 colon; MCF7 breast; HCT-116 colon; HCC-2998 colon; KM12 colon.
Common to all, as to assay: NCI-60 one-dose screen, 48 h (100 = growth as untreated, 0 = no growth, -100 = all killed)
In the next test the test system is RPMI-8226 leukemia. To be noted: 10 µM unless noted.
The next test has as its system SK-OV-3 ovarian. To be noted: 10 µM unless noted.

For `CCOc1ccc2cc(-c3nn(CC4CCNCC4)c4ncnc(N)c34)ccc2c1`, the growth in the test with SR leukemia (10 µM unless noted) is 59.3% (inactive) and -25.2% (active); with RPMI-8226 leukemia, 90.6% (inactive) and -13.2% (active); in the test with OVCAR-8 ovarian (10 µM unless noted), 92.1% (inactive) and 58.5% (inactive); in the test on OVCAR-5 ovarian (10 µM unless noted), 92% (inactive) and 70.5% (inactive); with OVCAR-4 ovarian (10 µM unless noted), 55.8% (inactive) and 42.7% (inactive); in the test on SK-OV-3 ovarian it was 91.7% (inactive) and 45.9% (inactive). Moreover, the growth with IGROV1 ovarian (10 µM unless noted) was 92.7% (inactive) and 47.8% (inactive); in the test with OVCAR-3 ovarian (10 µM unless noted) it was 101% (inactive) and 74.7% (inactive); in the test on HS 578T breast (10 µM unless noted) it was 83.8% (inactive) and 22.1% (inactive); with NCI/ADR-RES ovarian (10 µM unless noted), 99.5% (inactive) and 93.5% (inactive); in the test on T-47D breast (10 µM unless noted), 71% (inactive) and 34.2% (inactive); in the test with BT-549 breast (10 µM unless noted) it was 86.1% (inactive) and 36.2% (inactive). Further, the growth with MDA-MB-435 melanoma (10 µM unless noted) was 95.4% (inactive) and 14.9% (inactive); in the test on SW-620 colon (10 µM unless noted) it was 91.6% (inactive) and 37.3% (inactive); with MCF7 breast (10 µM unless noted) it was 78.8% (inactive) and 46.2% (inactive); with HCT-116 colon (10 µM unless noted), 80.4% (inactive) and 16.4% (inactive); with HCC-2998 colon (10 µM unless noted), 110% (inactive) and 49.1% (inactive); in the test with KM12 colon (10 µM unless noted) it was 14.5% (inactive) and 11.9% (inactive).

For `COc1ccc(S(=O)(=O)N2CCOCC2)cc1NC(=O)c1[nH]c(C)c2c1CCCCC2=O`, the growth in the test with SR leukemia (10 µM unless noted) was 113% (inactive) and 64.4% (inactive); in the test with RPMI-8226 leukemia, 104% (inactive) and 21.5% (inactive); in the test with OVCAR-8 ovarian (10 µM unless noted), 99.6% (inactive) and 61.7% (inactive); with OVCAR-5 ovarian (10 µM unless noted), 102% (inactive) and 66.8% (inactive); in the test on OVCAR-4 ovarian (10 µM unless noted), 114% (inactive) and 59.2% (inactive); in the test on SK-OV-3 ovarian, 103% (inactive). Also, the growth was 108% (inactive) and 47.1% (inactive) in the test with IGROV1 ovarian (10 µM unless noted); 111% (inactive) and 68% (inactive) with OVCAR-3 ovarian (10 µM unless noted); 91.8% (inactive) and 23.1% (inactive) in the test on HS 578T breast (10 µM unless noted); 107% (inactive) and 79.1% (inactive) in the test on NCI/ADR-RES ovarian (10 µM unless noted); 107% (inactive) and 42% (inactive) in the test with T-47D breast (10 µM unless noted); 116% (inactive) and 102% (inactive) with BT-549 breast (10 µM unless noted). Also, the growth in the test with MDA-MB-435 melanoma (10 µM unless noted) was 105% (inactive) and 35.8% (inactive); in the test on SW-620 colon (10 µM unless noted) it was 103% (inactive) and 67.5% (inactive); in the test on MCF7 breast (10 µM unless noted), 91.1% (inactive) and 27.6% (inactive); with HCT-116 colon (10 µM unless noted) it was 109% (inactive) and 101% (inactive); in the test with HCC-2998 colon (10 µM unless noted) it was 102% (inactive) and 69.8% (inactive); in the test with KM12 colon (10 µM unless noted), 110% (inactive) and 65% (inactive).

As to `COc1ccccc1C(C)=O`, the growth in the test with SR leukemia (10 µM unless noted) is 95.8% (inactive) and 86% (inactive); in the test with RPMI-8226 leukemia it was 90.6% (inactive) and 100% (inactive); with OVCAR-8 ovarian (10 µM unless noted) it was 105% (inactive) and 96.7% (inactive); in the test on OVCAR-5 ovarian (10 µM unless noted), 117% (inactive) and 106% (inactive); in the test on OVCAR-4 ovarian (10 µM unless noted), 111% (inactive) and 105% (inactive); in the test on SK-OV-3 ovarian, 103% (inactive) and 102% (inactive). For the same compound, the growth was 119% (inactive) and 109% (inactive) with IGROV1 ovarian (10 µM unless noted); 106% (inactive) and 110% (inactive) with OVCAR-3 ovarian (10 µM unless noted); 88.2% (inactive) in the test with HS 578T breast (10 µM unless noted); 106% (inactive) and 113% (inactive) in the test with NCI/ADR-RES ovarian (10 µM unless noted); 106% (inactive) and 96.2% (inactive) in the test on T-47D breast (10 µM unless noted); 109% (inactive) and 100% (inactive) with BT-549 breast (10 µM unless noted). For the same compound, the growth was 104% (inactive) and 112% (inactive) in the test with MDA-MB-435 melanoma (10 µM unless noted); 95.4% (inactive) and 105% (inactive) in the test with SW-620 colon (10 µM unless noted); 103% (inactive) and 96.6% (inactive) in the test with MCF7 breast (10 µM unless noted); 107% (inactive) and 102% (inactive) with HCT-116 colon (10 µM unless noted); 111% (inactive) and 107% (inactive) in the test with HCC-2998 colon (10 µM unless noted); 102% (inactive) and 111% (inactive) in the test on KM12 colon (10 µM unless noted).

For the compound `COc1ccc(Cl)cc1C(=O)NCCc1ccc(S(=O)(=O)NC(=O)NC2CCCCC2)cc1`, the growth is 105% (inactive) and 90% (inactive) with SR leukemia (10 µM); 61.3% (inactive) in the test on SR leukemia (100 µM); 104% (inactive) and 99.5% (inactive) in the test on RPMI-8226 leukemia; 99.8% (inactive) and 100% (inactive) in the test on OVCAR-8 ovarian (10 µM); 67.3% (inactive) in the test with OVCAR-8 ovarian (100 µM); 111% (inactive) and 112% (inactive) in the test on OVCAR-5 ovarian (10 µM). In addition, the growth is 101% (inactive) in the test with OVCAR-5 ovarian (100 µM); 117% (inactive) and 103% (inactive) with OVCAR-4 ovarian (10 µM); 58.7% (inactive) in the test with OVCAR-4 ovarian (100 µM); 103% (inactive) and 96.1% (inactive) in the test on SK-OV-3 ovarian; 119% (inactive) and 99.4% (inactive) with IGROV1 ovarian (10 µM); 69.2% (inactive) with IGROV1 ovarian (100 µM). The growth in the test on OVCAR-3 ovarian (10 µM) was 112% (inactive) and 121% (inactive); with OVCAR-3 ovarian (100 µM) it was 66.1% (inactive); with HS 578T breast (10 µM) it was 94.7% (inactive) and 110% (inactive); with HS 578T breast (100 µM), 54.8% (inactive); in the test on NCI/ADR-RES ovarian (10 µM), 103% (inactive) and 107% (inactive); with NCI/ADR-RES ovarian (100 µM) it was 76.6% (inactive). Further, the growth with T-47D breast (10 µM) was 86% (inactive) and 87.6% (inactive); with T-47D breast (100 µM), 52.3% (inactive); with BT-549 breast (10 µM) it was 109% (inactive) and 107% (inactive); with BT-549 breast (100 µM), 67% (inactive); in the test with MDA-MB-435 melanoma (10 µM), 103% (inactive) and 107% (inactive); with MDA-MB-435 melanoma (100 µM), 69.5% (inactive). For the same compound, the growth is 99.3% (inactive) and 109% (inactive) with SW-620 colon (10 µM); 82.9% (inactive) in the test with SW-620 colon (100 µM); 108% (inactive) and 102% (inactive) in the test with MCF7 breast (10 µM); 66.1% (inactive) with MCF7 breast (100 µM); 110% (inactive) and 96.1% (inactive) with HCT-116 colon (10 µM); 67.3% (inactive) in the test on HCT-116 colon (100 µM). Also, the growth with HCC-2998 colon (10 µM) was 126% (inactive) and 118% (inactive); with HCC-2998 colon (100 µM), 87.4% (inactive); with KM12 colon (10 µM) it was 109% (inactive) and 108% (inactive); with KM12 colon (100 µM), 60.1% (inactive).
